High-throughput results: PubChem BioAssay, National Center for Advancing Translational Sciences (NCATS)
DT40 TDP1 no CPT: qHTS for Inhibitors of human tyrosyl-DNA phosphodiesterase 1 (TDP1): qHTS in cells in absence of CPT | DT40 Tdp1-/- hTDP1 cells, no CPT, ATP luminescence, 48 h | Potency, µM (titrated, usually from 46.2 µM), without a hit: at the top dose activity change, negative = growth inhibition, hits mostly inhibitors | hit rate 15% among 420,000 | AID 686978, 2013; further: on the % scale 0 is the no-effect control and ±100 the full control effect; nearly all actives have a fitted effect of over 55% in size
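Growth of hTDP1-complemented DT40 Tdp1-knockout cells is measured by ATP luminescence after at least 48 hr compound exposure at 37 °C, with DMSO substituting for the 20 nM CPT used in the parallel screen.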
HT1080 IDH1KD tx: kills HT-1080 cells with IDH1 knockdown; AID 686971; Potency, µM (highest dose often 46.1 µM), without a hit: at the top dose activity, negative = toxicity, usual class: cytotoxic; HT-1080 IDH1 knockdown viability, ATP luminescence, 48 h; hit rate 2% among 360,000;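 further: 0% = DMSO wells and -100% = cell-free medium wells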
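Viability of IDH1-knockdown HT-1080 fibrosarcoma cells was assessed by CellTiter-Glo after 48 h at 37 °C with titrated compound; concentration-effect curves were classified by fit quality and response size.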
HT1080NT lethal: kills 2HG-producing HT-1080-NT fibrosarcoma cells; Potency, µM (doses to about 46.1 µM), for the others: top-dose activity, negative = less viability, actives largely listed as cytotoxic; HT-1080-NT fibrosarcoma viability, CellTiter-Glo ATP luminescence, 48 h; AID 686970; hit rate 1.6% among 360,000;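 further: NT is the 2HG producing partner of a matched IDH1 knockdown line; 0% = DMSO-treated cells and -100% = media-only wells without cells; nearly all actives have a fitted effect of over 55% in size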
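HT-1080-NT fibrosarcoma cells (2HG-overproducing), 750 cells/well in RPMI with 5% FBS, dosed after 2 h and incubated 48 h at 37C. CellTiter-Glo luminescence normalized to DMSO and no-cell wells; concentration-response curves fitted and classed.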
DT40 TDP1 CPT: growth inhibition of DT40 Tdp1-/-;hTDP1 cells with camptothecin (screen for TDP1 inhibitors). chicken DT40 Tdp1-/-;hTDP1 cells + 20 nM CPT, ATP luminescence, 48 h. hit rate 12% among 420,000. AID 686979. Potency, µM (titrated, usually from 46.2 µM), for inactives: top-dose activity change, negative = growth inhibition, actives largely listed as inhibitors; further: on the % scale 0 is the no-effect control and ±100 the full control effect; nearly all actives have a fitted effect of over 55% in size
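Chicken DT40 Tdp1-/- cells stably complemented with human TDP1 were seeded at 400 cells/well in medium containing 20 nM camptothecin, exposed to pin-transferred compounds, and grown at 37 °C for at least 48 hr. Viability was read as ATP luminescence.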
HepG2 tox: kills HepG2 cells in TGF-b inhibitor counter-screen. HepG2 CAGA-GFP viability, ATP luminescence, 18 h. hit rate 0.76% among 410,000. Potency, µM (series often up to 46.1 µM), for the others: at the highest dose activity change, negative = cytotoxicity, most hits filed as cytotoxic
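HepG2 CAGA-GFP cells (1000/well, DMEM with 1% FBS) received compound, then TGF-beta at 500 pg/mL final, and were incubated 18 hours at 37 degrees C. Viability was read by CellTiter-Glo luminescence. Media-only wells were set as complete cell-killing and DMSO as no toxicity.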
TGFb inhibitor: inhibitors of TGF-b signaling; HepG2 CAGA-GFP TGF-b/SMAD3 reporter, GFP fluorescence, 18 h; TGF-beta stimulated, 500 pg/mL final; Potency, µM (titrated, usually from 46.1 µM), for the others: at the top dose activity, negative = inhibition, most hits filed as inhibitors; hit rate 1.2% among 410,000; AID 588855; further: on the % scale 0 is the no-effect control and ±100 the full control effect; nearly all actives have a fitted effect of over 65% in size
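HEPG2 CAGA-GFP cells (1000/well, DMEM with 1% FBS) were pre-incubated 2 h at 37 degrees C, given compound by pin tool, then stimulated with TGF-beta at 500 pg/mL final for 18 h before per-cell GFP fluorescence imaging.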
* marks the source's active call; other numbers are inactive results; ? = inconclusive; . = no result given. This is a sample that favours compounds with a hit; in the whole collection about 17% have one here. The call rests on the fitted dose curve; in most records, active means well fitted curve in the direction sought with a large enough effect; inconclusive means small, poorly fitted or top-dose-only effect, or another doubt; inactive means no such curve, though single readings can be large; an effect the other way counts as inactive or inconclusive. Potency means the concentration at half of the fitted maximal effect.

SMILES | DT40 TDP1 no CPT | HT1080 IDH1KD tx | HT1080NT lethal | DT40 TDP1 CPT | HepG2 tox | TGFb inhibitor
COc1cc(OC)cc(C(=O)Nc2ccc(N3CCN(C(=O)c4cccs4)CC3)cc2)c1 | 5.2µM* | -20% | ? | 5.8µM* | -23% | ?
O=C(Nc1cc(F)ccc1F)C1CCCN(c2ncnc3c2nc2n3CCCCC2)C1 (configuration not stated) | 13µM* | 2% | -1% | 15µM* | -27% | -25%
CCN(Cc1ccccc1)c1ccccc1 | -22% | 4% | 0% | -6% | -12% | -1%
O=C(CC1SC(=O)N(c2ccccc2)C1=O)Nc1ccc(Cl)cc1 (configuration not stated) | 21µM* | 11% | 14% | 7.3µM* | 4% | -4%
O=S(=O)(NC1CCCCC1)c1cccc(-c2nnc(-c3ccccc3)o2)c1 | 15µM* | -19% | 0% | ? | -23% | -19%
COc1ccccc1NC(=O)CN1CCN(c2ccccc2OC)CC1 | ? | 0% | -5% | -25% | 13% | 0%
COc1ccc([C@H]2CC(=O)C=C(c3cccc(C(F)(F)F)c3)C2)cc1 | -21% | 4% | -7% | ? | 2% | -10%
CC(=O)c1ccc(N2CCN(C(=O)C3CCN(S(=O)(=O)c4cccs4)CC3)CC2)cc1 | 13µM* | -7% | -19% | ? | 10% | 0%
CC(C)(C)OC(=O)N1CCC(c2c(C(=O)NC3CCCCC3)cnn2-c2cccc(Cl)c2)CC1 | ? | . | . | ? | 4% | 18µM*
COc1cc(OC)nc(Nc2nc(C(N)c3ccccc3)cs2)n1 (configuration not stated) | ? | -12% | -22% | ? | -6% | 39%
COCCNC(=O)Cc1c(C)c2cc3c(cc2oc1=O)OC(C)(C)CC3 | ? | -11% | -2% | ? | -18% | 2%
Cc1ccc2nc(SCC(=O)Nc3cc([N+](=O)[O-])ccc3F)[nH]c2c1 | ? | -8% | -8% | 18µM* | 27% | ?
O=c1[nH]c(C(F)(F)F)nc2ccc3ccccc3c12 | -19% | ? | -17% | 7% | -1% | -20%
Cc1ccc(S(=O)(=O)N(CCCO)CC(O)CON=C2c3ccccc3-c3ccccc32)cc1 (configuration not stated) | 16µM* | -22% | -11% | ? | -115% | ?
COc1ccc(CN(C)CC(=O)Nc2ccccc2C(=O)NC2CC2)cc1F | ? | 25% | 13% | ? | 2% | -3%
Cc1ccc(C(=O)Nc2c(C)nc3ccccn3c2=O)cc1 | 1% | . | . | 4% | -7% | ?
Cc1cc(=O)oc(C)c1C(=O)Nc1ccc(F)cc1 | -7% | -4% | 2% | -2% | 10% | 8%
CC(=O)N1CCc2cc(S(=O)(=O)NCCC(=O)NCCc3ccccc3)ccc21 | ? | -1% | 2% | ? | 6% | 0%
Cc1ccc(C)c(-c2cc(C(=O)Nc3sc(C)c(C)c3C(N)=O)c3ccccc3n2)c1 | ? | ? | ? | 21µM* | -12% | -19%
Cc1noc(C)c1COc1ccc(C(=O)N2CCN(S(=O)(=O)c3cccc(F)c3)CC2)cc1 | -30% | -9% | -6% | -22% | -3% | 17%
COc1cc2c(cc1NC(=O)C(c1ccccc1)c1ccccc1)CCCC2 | 12µM* | -3% | 0% | ? | 9% | ?
COC(=O)c1cc(Cl)cc2c(C)c(C3(O)CCCCC3)[nH]c12 | 21µM* | 0% | 0% | ? | -36% | -25%
Cc1ccc(-n2cc(CN3CCC(O)(c4ccccn4)CC3)c(-c3ccc(F)cc3)n2)cc1 | ? | ? | 16µM* | ? | -51% | ?
O=C(CN1C(=O)c2ccccc2S1(=O)=O)N1CCN(c2cccc(Cl)c2)CC1 | -26% | 10% | 11% | -22% | 4% | -6%
CCn1c(=O)cc(SCC(=O)NCCc2cccc(C)c2)c2ccccc21 | ? | . | . | ? | -29% | -17%
SMILES | DT40 TDP1 no CPT | HT1080 IDH1KD tx | HT1080NT lethal | DT40 TDP1 CPT | HepG2 tox | TGFb inhibitor
N#Cc1c[nH]n2c(NC3CCCC3)c(-c3ccc(Br)cc3)nc12 | 23µM* | . | . | 18µM* | -32% | -24%
O=C(NNC(=O)c1ccccc1O)c1ccc(NS(=O)(=O)c2ccc(F)c(F)c2)cc1 | ? | -25% | -15% | ? | -46% | -2%
Cc1nc2ccc(Br)cn2c1C(=O)N/N=C\c1ccc(C(C)C)cc1 | 7.3µM* | -1% | 2% | 7.3µM* | -7% | 4%
O=S(=O)(c1ccccc1)N1CCCC1c1nc2ccccc2s1 (configuration not stated) | 18µM* | -12% | -7% | ? | -21% | -1%
COc1ccc(S(=O)(=O)NCC(c2cccs2)S(=O)(=O)c2ccc(C)cc2)cc1F (configuration not stated) | 16µM* | . | . | ? | -23% | ?
Cc1cccc2c1-c1sc(C(=O)NCCCN3CCN(c4ccccc4F)CC3)cc1CO2 | 6.5µM* | . | . | ? | -43% | 4%
c1cc[n+](CCCC[n+]2ccccc2)cc1 | 9% | 6% | 0% | 3% | -3% | -11%
C[C@H]1CN([C@@H](C)CO)C(=O)c2cc(Br)cnc2O[C@H]1CN(C)C(=O)C1CCC1 | ? | -7% | -3% | -16% | -31% | -1%
CN(C(=O)c1cc2c(s1)-c1ccc(Cl)cc1SC2)c1cccc(C(F)(F)F)c1 | 16µM* | . | . | 15µM* | -3% | -9%
C(=C\c1nccc2ccccc12)/c1ccc(N2CCOCC2)cc1 | ? | . | . | ? | -21% | -14%
